Data as given in PubChem BioAssay (EPA / NIEHS).
Some structures have more than one record in an assay (separate samples or runs), and their calls can disagree. Calls of active or inactive are those of the source. Rule for the calls: active = hit-call score of the fitted dose curve at least 0.9, where 1 is the maximum; inactive = score below 0.9.

Test: CCTE_Harrill_HTTr_Apoptosis_MCF7: CCTE's 6-hour Apoptosis Assessment for the High-Throughput Transcriptomics (HTTr) Platform, in MCF-7 cells cultured in DMEM + 10% fetal bovine serum, Harrill Lab (AID 2284011)
Description: This is a cell-based assay that evaluates apoptosis using high content imaging to evaluate activation of caspase-3/7 using the CellEvent Caspase 3/7 Green detection reagent in 384-well format.One of seven assay components measured from the CCTE_Harrill_HTTr_Apoptosis assay. This was part of a full screening experiment. This is a cell-based assay that evaluates apoptosis in MCF-7 cells cultured in DMEM + 10% fetal bovine serum. High content imaging is used to evaluate activation of caspase-3/7 using the CellEvent Caspase 3/7 Green detection reagent. Measurements are taken at 6 hours after chemical dosing in 384-well format.The assay component endpoint CCTE_Harrill_HTTr_Apoptosis_MCF7 was analyzed with bidirectional fitting relation to DMSO as the negative control and baseline of activity. Using a type of viability reporter, gain-of-signal activity can be used to evaluate activation of caspase-3/7 using the CellEvent Caspase 3/7 Green detection reagent to understand changes in apoptosis. To generalize the intended target to other relatable targets, this assay endpoint is annotated to cell cycle, where the subfamily is apoptosis.
Chemicals were tested in MCF7 cells in an eight point dilution series with a six hour exposure duration.

SMILES | outcome | AC50
COc1ccc(O)cc1 | inactive | 
CCCCCC(CO)CCC (stereo not given) | inactive | 
O=C1C(c2[nH]c3ccc(S(=O)(=O)O)cc3c2O)=Nc2ccc(S(=O)(=O)O)cc21 | inactive | 
CC(c1cc2ccccc2s1)N(O)C(N)=O (stereo not given) | inactive | 
COC(=O)C1=C(C)NC(C)=C(C(=O)OCCN(C)Cc2ccccc2)C1c1cccc([N+](=O)[O-])c1 (stereo not given) | inactive | 
CC(C)C[C@H]1C(=O)N2CCC[C@H]2[C@]2(O)O[C@](NC(=O)[C@@H]3C=C4c5cccc6[nH]c(Br)c(c56)C[C@H]4N(C)C3)(C(C)C)C(=O)N12 | inactive | 
COc1cc(C=O)ccc1OC(=O)C(C)C | inactive | 
N#Cc1ccc(CC(=NNC(=O)Nc2ccc(OC(F)(F)F)cc2)c2cccc(C(F)(F)F)c2)cc1 | inactive | 
Cc1ccc(C(=O)c2cc(O)c(O)c([N+](=O)[O-])c2)cc1 | inactive | 
c1ccc2[nH]ccc2c1 | inactive | 55.3 µM (active)
CC(C)=CCCC(C)=CCCC(C)=CCO | inactive | 
c1ccc2c(c1)c1cccc3ccc4cccc2c4c31 | inactive | 
CC1CCC(C(C)(C)O)CC1 (stereo not given) | inactive | 
CC1CCC2CC1C2(C)C (stereo not given) | inactive | 
COc1cc2ncnc(Nc3cccc(Cl)c3)c2cc1OC | inactive | 
NC(N)=NC(=O)c1nc(Cl)c(N)nc1N | inactive | 
CC(C)(Oc1ccc(CCNC(=O)c2ccc(Cl)cc2)cc1)C(=O)O | inactive | 
CNC[C@H](O)c1cccc(O)c1 | inactive | 
CCCCN | inactive | 
CC(C)=CCO | inactive | 

SMILES | outcome | AC50
C=O | inactive | 
CN(C)C(=N)N=C(N)N | inactive | 
OCCN1CCNCC1 | inactive | 
Cc1ccc(C(C)C)cc1O | inactive | 
BrC1CCC(Br)C(Br)CCC(Br)C(Br)CCC1Br (stereo not given) | inactive | 
CCC(=O)OCc1ccccc1 | inactive | 
Cc1cccc(Nc2ccccc2C(=O)O)c1C | inactive | 
CCCCCCCCCCCCOCCO | inactive | 
NCCCCCCN | inactive | 
CC(C)[C@H]1CC[C@@H](C)CC1=O | inactive | 
Cc1ccc(C=O)cc1 | inactive | 
CCCCCCCCCCCCCC(=O)O | inactive | 
CN1Cc2c(N)cccc2C(c2ccccc2)C1 (stereo not given) | inactive | 
CC(CCO)CCc1ccccc1 (stereo not given) | inactive | 
Cc1ccc(C=O)s1 | inactive | 
O=C(O)Cc1cccc2ccccc12 | inactive | 
O=C(O)CN(CCN(CC(=O)O)CC(=O)O)CCN(CC(=O)O)CC(=O)O | inactive | 
C=CCOC(=O)CCC1CCCCC1 | inactive | 
Cc1c(N(C)C)c(=O)n(-c2ccccc2)n1C | inactive | 
